The nature of test [1]: qHTS assay to test for compound auto fluorescence at 535 nm (green) in HEK293 cells (AID 720680).
Test [2] can be described thus: qHTS assay to test for compound auto fluorescence at 460 nm (blue) in HEK293 cell free culture (AID 720681). The procedure, abridged:
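Test compounds were pinned into cell-free culture medium (DMEM with 10% FBS) and fluorescence was read directly at Ex/Em 405/460 nm. Signals were expressed as fluorescence equivalents of triamterene, with DMSO vehicle as control.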
In general terms: Quantitative high-throughput screening tests each substance at several concentrations.

Test [3] is described as follows: qHTS assay to test for compound auto fluorescence at 535 nm (green) in HEK293 cell free culture (AID 720682). The procedure, abridged: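 Steps: dispense DMEM/10% FBS into empty wells; pin in compound or DMSO; measure fluorescence at 485/535 nm. Values are fluorescein equivalents.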
Test [4] in a line: qHTS assay to test for compound auto fluorescence at 590 nm (red) in HEK293 cell free culture (AID 720683). The procedure, abridged: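 Tox21 10K library compounds were pinned into cell-free DMEM with 10% FBS and fluorescence was read at excitation 540 nm. Activity is expressed as Rose Bengal sodium equivalency.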
Test [5] in a line: qHTS assay to test for compound auto fluorescence at 590 nm (red) in HepG2 cell free culture (AID 720684). The procedure, abridged:
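Measured in medium alone (MEM containing 10% FBS) following pintool addition of compound; emission at 590 nm with 540 nm excitation, referenced to Rose Bengal sodium.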

Test [6] is described as follows: qHTS assay to test for compound auto fluorescence at 460 nm (blue) in HepG2 cell free culture (AID 720685). The procedure, abridged: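 Compound (23 nL) or DMSO pinned into cell-free MEM with 10% FBS; blue fluorescence read at 405/460 nm excitation/emission, expressed as auto-fluorescence equivalency to triamterene.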
Test [7] in a line: qHTS assay to test for compound auto fluorescence at 535 nm (green) in HepG2 cell free culture (AID 720686).
The nature of test [8]: qHTS assay to test for compound auto fluorescence at 460 nm (blue) in HepG2 cells (AID 720687). The procedure, abridged:
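Cells (2,000/well in MEM with 10% FBS) attached overnight at 37 C, then were exposed to compound or DMSO for 1 hr at 37 C, 5% CO2. Fluorescence read at Ex/Em 405/460 nm, expressed as triamterene-equivalent signal.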

Test [9] is described as follows: qHTS assay to identify small molecule antagonists of the glucocorticoid receptor (GR) signaling pathway - cell viability counter screen (AID 720693). Note: nearly all actives have a fitted effect of over 55% in size.
Test [10] can be described thus: qHTS assay for identifying genotoxic compounds that show differential cytotoxicity against isogenic chicken DT40 cell lines with known DNA damage response pathways - wild type cell line (AID 743012). Note: nearly all actives have a fitted effect of over 60% in size. Note: potency is the fitted concentration of half-maximal effect. The procedure, abridged: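 Using parental DT40 (300 cells/well), compounds delivered in DMSO incubate 40 h at 37 C/5% CO2. CellTiter-Glo reagent then stands 30 min at room temperature, and luminescence gives cell viability.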

The nature of test [11]: qHTS assay for identifying genotoxic compounds that show differential cytotoxicity against isogenic chicken DT40 cell lines with known DNA damage response pathways - Rev3 mutant cell line (AID 743014). Note: nearly all actives have a fitted effect of over 55% in size. Note: potency is the fitted concentration of half-maximal effect.
A short description of test [12]: qHTS assay for identifying genotoxic compounds that show differential cytotoxicity against isogenic chicken DT40 cell lines with known DNA damage response pathways - Rad54/Ku70 mutant cell line (AID 743015). Note: nearly all actives have a fitted effect of over 60% in size. Note: potency is the fitted concentration of half-maximal effect.
Test [13] can be described thus: qHTS assay to identify small molecule antagonists of the androgen receptor (AR) signaling pathway - cell viability counter screen (AID 743033; note: nearly all actives have a fitted effect of over 45% in size).
Test [14] in a line: qHTS assay to identify small molecule antagonists of the androgen receptor (AR) signaling pathway using the MDA cell line - cell viability counter screen (AID 743041; note: nearly all actives have a fitted effect of over 45% in size). The procedure, abridged: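 Viability counter screen run alongside the AR antagonist reporter: cells seeded 5 h before compound, R1881 added, 16 h incubation at 37C without CO2, fluorescent CellTiter-Fluor signal quantified.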

Test [15] is described as follows: qHTS assay to identify small molecule antagonists of the thyroid receptor (TR) signaling pathway - cell viability counter screen (AID 743064). Note: nearly all actives have a fitted effect of over 50% in size. Note: potency is the fitted concentration of half-maximal effect. The procedure, abridged:
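Plate GH3.TRE-Luc cells; incubate 4 h at 37 °C; add compound, then T3 to 1 nM final; incubate 23.5 h; add CellTiter-Fluor; incubate 30 min at 37 °C, 5% CO2; read fluorescence.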

The target in test [16] is Androgen receptor (Homo sapiens) (UniProt P10275). As to the kind of experiment: qHTS assay to identify small molecule agonists of the androgen receptor (AR) signaling pathway using the MDA cell line (AID 743040; note: nearly all actives have a fitted effect of over 20% in size). The procedure, abridged:
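Luminescence from ONE-Glo, read after 30 min at room temperature, reflects MMTV-driven luciferase in MDA-kb2 cells (AR- and GR-responsive). Treatment lasted 16 h at 37C, 0% CO2.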

Test [17] shares this target. As to the kind of experiment: qHTS assay to identify small molecule antagonists of the androgen receptor (AR) signaling pathway (AID 743035; active = well fitted inhibition curve with a large enough effect in the signal ratio in the repeat runs, not every such curve was filed as active; the % refers to the signal ratio). The procedure, abridged: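 Using qHTS, AR-UAS-bla GripTite HEK293 cells received compound, then R1881, and were cultured 16 h at 37C/5% CO2 before a 2 h room-temperature LiveBLAzer B/G FRET substrate step and fluorescence measurement.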

Test [18] shares this target. As to the kind of experiment: qHTS assay to identify small molecule antagonists of the androgen receptor (AR) signaling pathway using the MDA cell line (AID 743042; note: nearly all actives have a fitted effect of over 55% in size). The procedure, abridged: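 MDA-kb2 cells (human breast carcinoma, stably carrying an MMTV-luciferase reporter responsive to AR and GR) were plated at 3,000 cells/well and preincubated 5 hr at 37C, then given compound plus R1881 agonist for 16 h. ONE-Glo luminescence was read.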

The target in test [19] is Glucocorticoid receptor (Homo sapiens) (UniProt P04150). As to the kind of experiment: qHTS assay to identify small molecule agonists of the glucocorticoid receptor (GR) signaling pathway (AID 720691; active = well fitted activation curve with a large enough effect in the signal ratio in the repeat runs, not every such curve was filed as active; the % refers to the signal ratio). The procedure, abridged: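 Reporter read-out: fluorescence intensity following 2 h room-temperature LiveBLAzer B/G FRET substrate loading. Prior step: GR-bla HeLa cells held 4 h, then treated 18 h at 37 C.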
Chain of Glucocorticoid receptor (Homo sapiens) (P04150 whole entry, looked up): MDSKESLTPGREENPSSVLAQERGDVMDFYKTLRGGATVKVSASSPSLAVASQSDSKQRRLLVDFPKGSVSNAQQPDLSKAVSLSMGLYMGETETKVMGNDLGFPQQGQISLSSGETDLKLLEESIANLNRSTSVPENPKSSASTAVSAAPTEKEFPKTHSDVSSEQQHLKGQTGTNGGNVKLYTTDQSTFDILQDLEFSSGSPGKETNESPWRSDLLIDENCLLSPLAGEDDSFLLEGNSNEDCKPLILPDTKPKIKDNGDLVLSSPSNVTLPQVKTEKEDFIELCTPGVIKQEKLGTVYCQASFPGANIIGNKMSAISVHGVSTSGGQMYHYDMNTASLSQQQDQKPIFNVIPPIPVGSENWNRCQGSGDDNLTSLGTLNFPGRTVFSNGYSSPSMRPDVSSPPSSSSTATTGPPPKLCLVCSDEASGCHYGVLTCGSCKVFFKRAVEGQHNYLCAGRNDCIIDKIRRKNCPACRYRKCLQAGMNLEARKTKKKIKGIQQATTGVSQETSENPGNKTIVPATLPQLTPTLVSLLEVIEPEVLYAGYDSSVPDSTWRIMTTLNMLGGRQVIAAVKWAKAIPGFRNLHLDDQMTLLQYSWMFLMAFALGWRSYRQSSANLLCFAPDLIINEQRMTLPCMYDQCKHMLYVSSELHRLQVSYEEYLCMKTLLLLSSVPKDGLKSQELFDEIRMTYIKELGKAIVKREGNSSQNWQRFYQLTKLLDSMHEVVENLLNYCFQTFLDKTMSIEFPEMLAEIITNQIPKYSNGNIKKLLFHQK

Test [20] shares this target. Nature of the test: qHTS assay to identify small molecule antagonists of the glucocorticoid receptor (GR) signaling pathway (AID 720692; active = well fitted inhibition curve with a large enough effect in the signal ratio in the repeat runs, not every such curve was filed as active; the % refers to the signal ratio). The procedure, abridged:
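Dexamethasone (5 nM final) stimulated a stably integrated GRE-beta-lactamase reporter in HeLa cells during 18 h co-incubation with compounds; signal was quantified as fluorescence intensity of B/G FRET substrate after 2 h.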

SMILES strings stand for the structures. A number with no mark means an inactive call. Results filed as inconclusive are left out. Calls of active or inactive are those of the source. Unless noted, calls come from the whole dose curve; as a rule, active = well fitted curve in the direction sought with a large enough effect in the repeat runs; inconclusive = weak or mixed curves; inactive = no such curve, though single readings can be large; an effect the other way counts as inactive or inconclusive.
% is set by controls: 0 for no effect and ±100 for the full control effect.

Chain of Androgen receptor (Homo sapiens) (P10275 whole entry, looked up): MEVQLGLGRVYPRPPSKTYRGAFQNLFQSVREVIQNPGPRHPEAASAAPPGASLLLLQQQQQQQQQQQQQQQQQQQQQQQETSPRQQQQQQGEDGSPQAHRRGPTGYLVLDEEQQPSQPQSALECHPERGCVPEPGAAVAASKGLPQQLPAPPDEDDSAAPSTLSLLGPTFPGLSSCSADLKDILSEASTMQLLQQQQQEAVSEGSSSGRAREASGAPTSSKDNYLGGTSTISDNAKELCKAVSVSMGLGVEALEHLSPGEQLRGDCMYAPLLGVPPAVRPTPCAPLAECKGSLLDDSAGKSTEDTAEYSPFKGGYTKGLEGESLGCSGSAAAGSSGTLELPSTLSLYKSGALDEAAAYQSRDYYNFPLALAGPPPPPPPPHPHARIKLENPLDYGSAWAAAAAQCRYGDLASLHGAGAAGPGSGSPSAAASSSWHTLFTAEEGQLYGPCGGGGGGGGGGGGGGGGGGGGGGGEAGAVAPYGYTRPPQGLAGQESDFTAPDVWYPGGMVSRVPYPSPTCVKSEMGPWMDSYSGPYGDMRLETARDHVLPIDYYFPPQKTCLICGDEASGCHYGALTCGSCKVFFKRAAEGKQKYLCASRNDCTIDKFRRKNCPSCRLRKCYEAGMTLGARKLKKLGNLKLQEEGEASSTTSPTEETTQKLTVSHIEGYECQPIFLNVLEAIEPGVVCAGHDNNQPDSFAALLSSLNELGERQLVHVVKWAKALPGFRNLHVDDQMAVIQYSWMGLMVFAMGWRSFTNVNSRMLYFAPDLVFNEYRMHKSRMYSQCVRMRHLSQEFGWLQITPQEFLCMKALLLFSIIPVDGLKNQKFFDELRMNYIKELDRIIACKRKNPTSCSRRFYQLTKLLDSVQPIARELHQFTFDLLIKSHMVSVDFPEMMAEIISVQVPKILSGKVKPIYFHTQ

On to `CCCCCCC`, for which the outcome in test [1], in [2], in [3], in test [4], in [5] and in test [6] was inactive. Moreover, the molecule was called inactive in test [7], in [8], in [9] and in test [13]. For the same molecule, the Potency entry in [10], in [11], in test [12], in [14] and in test [15] was “inactive” throughout.
On to `Cc1ccc(C=O)s1`, for which the call in test [1], in [2], in [3], in test [4], in test [5] and in test [6] was inactive. Besides, the outcome in test [7], in test [9] and in [13] was inactive. Further, the Potency entry in test [10], in test [11] and in [12] was “inactive” throughout.
Take `Cc1cc(NS(=O)(=O)c2ccc(N)cc2)nc(C)n1`: the call in test [1], in [2], in test [3], in test [4], in test [5] and in [6] was inactive. The result in test [7], in [9] and in test [13] was inactive. For the same molecule, the Potency entry in [10], in test [11], in test [14] and in test [15] was “inactive” throughout.
As to `CCC(=O)c1ccc2c(c1)N(CCCN(C)C)c1ccccc1S2`, the call in test [1], in test [2], in [3], in [4], in test [5] and in test [6] was inactive. The outcome in test [7] and in test [9] was inactive. In addition, the Potency was 4.73 µM (active) in test [10], 8.41 µM (active) in [11], 7.5 µM (active) in [12] and 7.5 µM (active) in test [15]. Also, the Potency entry in test [16] was “inactive”.
For the molecule `CCC(=O)O[C@]1(C(=O)SCF)[C@H](C)C[C@H]2[C@@H]3C[C@H](F)C4=CC(=O)C=C[C@]4(C)[C@@]3(F)[C@@H](O)C[C@@]21C`, the fluorescence, % of fluorescein in test [1] was 0.0173% [at 18.6 µM]. For the same molecule, the fluorescence, % of fluorescent control is 0.0707% [at 18.6 µM] in [2], -0.193% [at 18.6 µM] in test [4] and 0.0563% [at 18.6 µM] in [6]. Also, the activity change in test [3] was 0.0558% [at 18.6 µM]. Further, the fluorescence, % of Rose Bengal in test [5] is 0.622% [at 18.6 µM]. Moreover, the fluorescence, % of fluorescein control in [7] was 0.0971% [at 18.6 µM]. Besides, the result in test [9] and in [13] was inactive. Further, the Potency result in [11] and in [15] was “inactive” in each case.
With `CC(C)CCCCCCc1ccc(OCCOCCO)cc1`, the result in test [1], in test [2], in [3], in test [4], in [5] and in [6] was inactive. Also, the molecule was classed as inactive in test [7], in [8], in test [13] and in test [18]. Further, the Potency result in [10], in test [17], in test [16] and in test [14] was “inactive” in each case.
With `CC1=CC(=O)CC(C)(C)C1=O`, the outcome in test [1], in [2], in test [3], in test [4], in [5] and in [6] was inactive. For the same molecule, the result in [7], in [9] and in test [13] was inactive. For the same molecule, the Potency result in test [19], in [20], in [10], in test [11], in [12] and in test [14] was “inactive” throughout. In addition, the Potency entry in test [15] was “inactive”.
Regarding `CC1=NN(c2cc(Cl)c(S(=O)(=O)O)cc2Cl)C(=O)C1N=Nc1ccc(S(=O)(=O)O)cc1` (stereo unspecified), the result in test [1], in test [2], in test [3], in test [4], in [5] and in [6] was inactive. The outcome in test [7], in test [9] and in test [13] was inactive. The Potency result in test [10], in [11], in test [12], in test [14] and in [15] was “inactive” throughout.
Regarding `O=C1Nc2ccc([N+](=O)[O-])cc2C1=O`, the call in [1], in test [2], in test [3], in [4], in test [5] and in [6] was inactive. For the same molecule, the molecule was classed as inactive in test [7], in test [9] and in test [13]. Besides, the Potency entry in [19], in test [20], in test [10], in test [12] and in [15] was “inactive” each time.
On to `O=C(O)[C@@H](O)[C@H](O)[C@H](O)[C@@H](O)C(=O)O`, for which the molecule was called inactive in test [1], in test [2], in [3], in [4], in [5] and in [6]. For the same molecule, the molecule was called inactive in test [7], in test [9] and in [13]. Moreover, the Potency entry in [10], in test [11], in [12] and in test [15] was “inactive” in each case.
`NS(=O)(=O)c1cc(-c2nn[nH]n2)c(NCc2cccs2)cc1Cl`: the call in test [1], in test [2], in [3], in [4], in test [5] and in [6] was inactive. Moreover, the result in test [7], in [9] and in test [13] was inactive. Besides, the Potency result in [19], in test [20], in [10], in [11], in test [12] and in test [14] was “inactive” throughout. For the same molecule, the Potency result in test [15] is “inactive”.
Turning to `C=CCCCCCCCCO`, the call in [1], in [2], in test [3], in [4], in test [5] and in test [6] was inactive. The result in test [7] was inactive. In addition, the Potency entry in [19], in [20], in test [10], in test [11], in test [12] and in [14] was “inactive” each time. In test [15], the Potency result was “inactive”.
Turning to `c1ccc(CN(CC2=NCCN2)c2ccccc2)cc1`, the molecule was called inactive in test [1], in test [2], in test [3], in test [4], in test [5] and in test [6]. For the same molecule, the molecule was called inactive in test [7], in [8] and in test [13]. Also, the Potency in [10] is 29.8 µM (active); in test [15], 26.6 µM (active).
Take `O=CCCc1ccccc1`: the call in test [1], in test [2], in test [3], in test [4], in test [5] and in test [6] was inactive. Further, the molecule was classed as inactive in test [7], in test [8] and in [13]. The Potency entry in [10], in [12], in test [14] and in test [15] was “inactive” in each case.
For `N#Cc1ccc(C(c2ccc(C#N)cc2)n2cncn2)cc1`, the outcome in test [1], in [2], in test [3], in test [4], in test [5] and in test [6] was inactive. The result in [7], in [9] and in test [18] was inactive. The Potency result in test [19], in test [20], in [10], in test [11], in test [12] and in test [17] was “inactive” each time. Besides, the Potency entry in test [16] and in [15] was “inactive” throughout.

The values above are taken from PubChem BioAssay (Tox21).
